Experimental data: PubChem BioAssay (Tox21)
Calls of active or inactive are those of the source. The call rests on the fitted dose curve; in most records, active means well fitted curve in the direction sought with a large enough effect in the repeat runs; inconclusive means weak or mixed curves; inactive means flat fitted curve, though single readings scatter.

Assay: qHTS assay to test for compound auto fluorescence at 535 nm (green) in HepG2 cells (AID 720675)
Settings: green autofluorescence 485/535 nm, 1 h; series mostly up to 91.3 µM
Text: National Center for Advancing Translational Sciences [NCATS]
NIH Chemical Genomics Center [NCGC]
U.S. Environmental Protection Agency [EPA]
National Institutes of Environmental Health Sciences [NIEHS]
National Toxicology Program [NTP]
U.S. Food and Drug Administration [FDA]
Compound auto fluorescence often interferes with screening of the compound library against various biological targets and signaling pathways. Some of these compounds may have fluorophoric properties. Such properties may interfere with the assay outputs resulting in false positives and/or negatives. To decrease such complications and ensure the compound activities are relevant in terms of biological response, the Tox21 10K compound library was screened for auto fluorescence.
From the fluorophores used as reporter signals in our screening assays, the auto fluorescence equivalencies of compounds against three fluorophores have been evaluated: Triamterene, Fluorescein and Rose Bengal sodium for blue, green and red fluorescence, respectively. The fluorescence intensities were measured using Excitation/Emission wavelengths at 405/460nm, 485/535nm and 540/590nm for blue, green and red labels, respectively. This assay includes the green fluorescence data.
Tox21 Assay Protocol Summary:
2,000 HepG2 cells in 5 uL of culture medium (MEM containing 10% FBS) per well were dispensed into black wall/clear bottom 1536-well plates using a Multidrop Combi Dispenser (ThermoFisher Scientific, Waltham, MA). The assay plates were incubated overnight at 37 C to allow cell attachment to the well bottom, followed by the transfer of 23 nL compound or DMSO vehicle by a pintool work station (Kalypsys , San Diego, CA). After the assay plates were incubated for 1 hr at 37 C and 5% CO2, fluorescence intensities in the assay plates were measured by an Envision (PerkinElmer, Shelton, CT) plate reader using three labels for measuring blue, green and red fluorescence at […] 460, 535 and 590 nm respectively.

Row | Structure (SMILES) | outcome
1 | COC(=O)Nc1cccc(OC(=O)Nc2cccc(C)c2)c1 | inactive
2 | Nc1ccc(N)cc1 | inactive
3 | CNC(=O)O/N=C(\SC)C(=O)N(C)C | inactive
4 | NNc1ccccc1 | inactive
5 | Cc1ccc(N=C=O)cc1N=C=O | inactive
6 | N#Cc1cccc(C#N)c1 | inactive
7 | CN(C)C(=O)Nc1cccc(C(F)(F)F)c1 | inactive
8 | O=S(=O)(O)OOS(=O)(=O)O | inactive
9 | CNC(=O)O/N=C/C(C)(C)S(C)=O (stereo not given) | inactive
10 | CNC(=O)O/N=C/C(C)(C)S(C)(=O)=O | inactive
11 | C=CC(=O)OCC(CC)CCCC (stereo not given) | inactive
12 | Nc1ccc([As](=O)(O)O)cc1 | inactive
13 | CN1C(=O)CCS(=O)(=O)C1c1ccc(Cl)cc1 (stereo not given) | inactive
14 | CNc1cnn(-c2cccc(C(F)(F)F)c2)c(=O)c1Cl | inactive
15 | Oc1c(Br)cc(Br)cc1Br | inactive
16 | OCC(O)CCl (stereo not given) | inactive
17 | Cc1ccc(O)c(C)c1 | inactive
18 | CC(=O)C1CCOC1=O (stereo not given) | inactive
19 | COC(C)(C)CCCC(C)C/C=C/C(C)=C/C(=O)OC(C)C (stereo not given) | inactive
20 | Cc1cccc(C)c1N | inactive

Row | Structure (SMILES) | outcome
21 | O=C(O)CCCc1ccc(N(CCCl)CCCl)cc1 | inactive
22 | O=C(O)C(Br)Br | inactive
23 | CN(C)C(=O)Cl | inactive
24 | CC(C)CCCCCCOC(=O)c1ccccc1C(=O)OCCCCCCC(C)C | inactive
25 | CCOP(=S)(OCC)Oc1ccc([N+](=O)[O-])cc1 | inactive
26 | C[C@H]1C(=O)O[C@@H]2CCN3CC=C(COC(=O)[C@](C)(O)[C@]1(C)O)[C@H]23 | inactive
27 | Nc1cc(Cl)cc(Cl)c1 | inactive
28 | FC(F)(F)c1ccc(Cl)cc1 | inactive
29 | CCOC(=O)CC(SP(=O)(OC)OC)C(=O)OCC (stereo not given) | inactive
30 | [N-]=[N+]=CC(=O)OC[C@H](N)C(=O)O | inactive
31 | Cc1cc(O)ccc1Cl | inactive
32 | ClCCOCCCl | inactive
33 | C=C(C)C(=O)OCC(CC)CCCC (stereo not given) | inactive
34 | O=[N+]([O-])c1ccc(Cl)cc1 | inactive
35 | O=C(O)Cc1ccccc1 | inactive
36 | Clc1cnc(Oc2ccc(Oc3ncc(Cl)cc3Cl)cc2)c(Cl)c1 | inactive
37 | c1ccc2c(c1)CCCC2 | inactive
38 | Cc1ccccc1N | inactive
39 | CN(C)CCC#N | inactive
40 | COc1cc(-c2ccc(N)c(OC)c2)ccc1N | inactive
